Test results reported in PubChem BioAssay (NCI).
Compounds without any hit were thinned out: in the full panel of roughly 79,000, 15% have a hit. Activity calls are given as the source filed them. No stated cut-off is given here; in the data, active means growth inhibition above about 70%; inactive means the rest.

Assay: NCI Yeast Anticancer Drug Screen. Data for the mlh1 strain (AID 171);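 further: 0% = growth of vehicle-treated control cultures of the same strain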
Conditions: S. cerevisiae mlh1 strain growth inhibition; at 100.0 µM; active compounds read high
In short: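 Vehicle-normalised growth inhibition of a repair- or checkpoint-altered yeast strain following compound treatment.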

| Structure (SMILES) | growth inhibition |
| --- | --- |
| COc1ccc2nc3cccc([N+](=O)[O-])c3c(NCCNCCN(C)C)c2c1 | 3% (inactive) |
| Cc1cccc(/C=N/NC(=S)NC2CCCCC2)n1 | 8% (inactive) |
| COC(=O)C(=O)c1c(-c2ccc(Cl)c(Cl)c2)[nH]c2[nH]n(-c3ccccc3)c(=O)c2c1=O | 57% (inactive) |
| c1ccc([P+](CCN2Cc3ccccc3C2)(c2ccccc2)c2ccccc2)cc1 | 95% (active) |
| Cc1cc(C)c2[s+]snc2c1 | 19% (inactive) |
| CC(C)(Br)C(=O)/C=C/c1ccccc1 | 27% (inactive) |
| Cc1ccc(S(=O)(=O)NC(=O)C2C(=O)CC3(CCCCC3)CC2=O)cc1 | 88% (active) |
| NC(=S)N1N=C2c3ccccc3CC[C@H]2[C@@H]1c1ccc(Cl)cc1 | 89% (active) |
| O=[N+]([O-])/C=C/c1cc2ccc3ccccc3c2[nH]1 | 93% (active) |
| O=C1C(=C2CCCC2)CCC1CN1CCCCC1 (stereo unspecified) | 97% (active) |
| OC(CC(O)(C(F)(F)F)C(F)(F)F)c1ccc(C(O)CC(O)(C(F)(F)F)C(F)(F)F)cc1 (stereo unspecified) | 99% (active) |
| COc1cc2c(cc1OC)[C@@H](Nc1ccc(C#N)cc1)C1COC(=O)[C@@H]1C2c1cc(OC)c(O)c(OC)c1 (stereo partly specified) | 81% (active) |
| O=c1cccccc1[O-].O=c1cccccc1[O-].O=c1cccccc1[O-].[Eu+3] | 98% (active) |
| O=C1c2ccccc2C(=O)c2sc(Nc3ccccc3Cl)nc21 | 97% (active) |
| NC(CCCCCCCCCCCCC(N)C(=O)c1ccccc1)C(=O)c1ccccc1 (stereo unspecified) | 93% (active) |
| CC1=C(C)C(=O)C2=C(OCCO2)C1=O | 54% (inactive) |
